Gli-Sufu block = Gli-Sufu pathway antagonists, primary screen, luciferase luminescence, Sufu-KO-LIGHT cells, uHTS | actives 0.74% (n = 340,000) | Sufu-KO-LIGHT fibroblasts, Gli luciferase reporter luminescence | inhibition, % at 5 µM;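 active = inhibition above about 55%, limit read from the data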;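 note: 0% = DMSO-treated cells and 100% = wells with medium but no cells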
SRC3 inh = SRC3 coactivator transcriptional activity inhibitors, primary screen, cell-based, luminescence; inhibition, % at 3.6 µM; actives 0.17% (n = 360,000); Nuclear receptor coactivator 3 (Homo sapiens), Q9Y6Q9; AID 588352, 2011; HEK293 GAL4-SRC3 luciferase reporter;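 active = inhibition above a per-campaign cutoff, the mean of all compounds plus 3 SD, cut at about 60% in these data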;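 note: 0% = DMSO-treated cells and 100% = gossypol-treated cells at 36 µM; higher means less SRC3-driven luciferase light from the GAL4 reporter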
SRC2 inh = inhibition of GAL4-SRC2 driven luciferase reporter, primary screen, SRC2 inhibitor project, cell-based, luminescence | Nuclear receptor coactivator 2 (Homo sapiens), Q15596 | HEK293 GAL4-SRC2 luciferase reporter | inhibition, % at 9 µM | actives 0.17% (n = 370,000);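 active = inhibition above the mean inhibition of all tested compounds plus 3 SD, set per campaign, cut at about 52% in these data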;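 note: 0% = DMSO treated cells and 100% = cells given Gossypol at 36 µM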
LRH-1 inv ag = LRH-1 (NR5A2) inverse agonists, primary screen, cell-based, luminescence, HEK293T, StAR-luciferase reporter. Nuclear receptor subfamily 5 group A member 2 (Homo sapiens), O00482. LRH-1 transfected, 24 h. inhibition, % at 3.6 µM. actives 0.13% (n = 360,000);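 active = inhibition above the mean inhibition of all tested compounds plus 3 SD, cut at about 73% in these data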;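 note: 0% = DMSO wells and 100% = reporter-only cells lacking LRH-1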
COUP-TFII inh = NR2F2 transcriptional activity inhibitors, primary screen, cell-based, luciferase reporter, HEK293T, luminescence; HEK293T NGFI-A luciferase reporter; actives 0.7% (n = 370,000); AID 686940, 2013; COUP transcription factor 2 (Homo sapiens), P24468; inhibition, % at 8.6 µM;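 active = inhibition above a per-plate cutoff, mean inhibition of test wells between control levels plus 3 SD, cut at about 38% in these data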;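 note: cells cotransfected with COUP-TFII expression vector driving the NGFI-A reporter; 0% = median of COUP-TF2 test wells and 100% = reporter-only cells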
NCOA1 inh = SRC1 coactivator transcriptional activity inhibitors, primary screen, cell-based, luminescence. inhibition, % at 3.6 µM. HEK293 GAL4-SRC1 luciferase reporter. actives 0.12% (n = 360,000);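 active = inhibition above the campaign mean plus 3 SD, with each screening campaign given its own cutoff, cut at about 60% in these data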;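 note: 0% = DMSO treated cells and 100% = gossypol at 36 µM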
Gli-Sufu confirm = Gli-SUFU pathway antagonists, confirmation, single concentration, luciferase luminescence, Sufu-KO-LIGHT cells | shares compounds with Gli-Sufu block | Gli luciferase reporter | inhibition, % at 5 µM | AID 602428, 2012 | actives 40% (n = 2,500);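 active = mean inhibition at 5 µM reaching about 45%, limit read from the data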;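 note: plate controls were DMSO-treated cells for no effect and wells lacking cells for full effect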
Gli cytotox = cytotoxicity in Sufu-KO-LIGHT cells, confirmation, cytotoxicity control for Gli-SUFU antagonist project, cell-based, ATP luminescence, single concentration. cytotoxicity, % at 5 µM. AID 651994, 2013. shares compounds with Gli-Sufu block. actives 32% (n = 2,500);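 active = mean cytotoxicity at 5 µM above about 25%, limit read from the data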;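 note: cells exposed to compound overnight for roughly 16 to 18 hours; plate controls were DMSO wells with cells for no effect and medium without cells for full effect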
Wnt3a cs = Wnt3a reporter signal inhibition, confirmation, counter-screen for Gli-SUFU antagonist project, Wnt-LIGHT cells, luminescence, single concentration; shares compounds with Gli-Sufu block; AID 651995, 2013; actives 20% (n = 2,500); Wnt3a-driven luciferase reporter; inhibition, % at 6.25 µM;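 active = mean inhibition above about 25%, limit read from the data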
Gal4-VP16 ctr = Gal4-VP16 luciferase reporter inhibitors, counter-screen for COUP-TFII antagonist project, cell-based, luminescence, HEK293; shares compounds with COUP-TFII inh; inhibition, % at 8.5 µM; actives 25% (n = 2,500); AID 687007, 2013; in the data active = inhibition above about 13%
NR2F2 inh conf = NR2F2 transcriptional activity inhibitors, confirmation, cell-based, luciferase reporter, HEK293, triplicate. shares compounds with COUP-TFII inh. HEK293 NGFI-A luciferase reporter, luminescence. inhibition, % at 8.5 µM. actives 45% (n = 2,500);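 active = mean inhibition over three repeats above a set limit taken from the earlier primary screen, cut at about 38% in these data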;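 note: 100% = cells given the luciferase reporter alone without the COUP-TF2 vector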
* hit, by the source's call; nt = no result given; ! = not confirmed by another sample. Only some compounds are listed: those with a hit (about 1.3% of all), similar ones and a draw of the others.

SMILES | Gli-Sufu block | SRC3 inh | SRC2 inh | LRH-1 inv ag | COUP-TFII inh | NCOA1 inh | Gli-Sufu confirm | Gli cytotox | Wnt3a cs | Gal4-VP16 ctr | NR2F2 inh conf
COc1ccc(NS(=O)(=O)c2ccc(OC)c(N(C)S(=O)(=O)c3ccc(Cl)cc3)c2)cc1 | 74* | 26 | 34 | 40 | 57* | -4 | 43 | 39* | -35 | -7 | 21
O=C(NCC1CCN(C(=O)C(=O)c2cccs2)CC1)c1ccc2c(c1)CCO2 | nt | nt | -1 | nt | -9 | nt | nt | nt | nt | nt | nt
NC(=O)CSc1nnc(-c2ccc(S(=O)(=O)N3CCCC3)cc2)n1CC1CCCO1 (stereo unspecified) | -2 | 10 | -12 | 11 | 9 | -7 | nt | nt | nt | nt | nt
CC(C)(C)c1ccc(C2CC2C(=O)N/N=C\c2ccc[nH]2)cc1 (stereo unspecified) | 88* | 71* | -14 | 89* | 42* | 23 | 92* | 3 | 43* | 0 | 64*
CCOC(=O)Nc1ccc2c(c1)N(C(=O)CN1CCN(C)CC1)c1ccccc1CC2 | 51 | 4 | 21 | -7 | -8 | -8 | 23 | 19 | -6 | nt | nt
COc1ccccc1-n1c(-c2ccccc2)c[n+]2c1CCc1ccccc1-2 | 81* | 74*! | 6 | 66 | 71* | 51 | 87* | 24 | 32* | 18*! | 63*
N=c1c2c(n(Cc3ccc(Cl)cc3)c3c1CCC3)CCC2 | 80* | 70* | 2 | 92* | 67* | 48 | 82* | 25* | 48* | 4 | 46*
CCCCOCCCNc1ncnc2c1[nH]c1ccccc12 | 81* | 29 | -15 | 44 | 66* | 18 | 82* | 27* | 17 | 14* | 63*
Cc1cccc(C)c1NC(=O)CCCSc1nnnn1C | 4 | -18 | -19 | -7 | 10 | -6 | nt | nt | nt | nt | nt
Cc1ccc(S(=O)(=O)N2CCCC(C(=O)NCCN3CCC(Cc4ccccc4)CC3)C2)cc1 (stereo unspecified) | nt | nt | 19 | nt | 21 | nt | nt | nt | nt | nt | nt
C=CCn1c(NCCc2ccccc2)nc2c1c(=O)n(C)c(=O)n2C | 4 | 35 | 25 | 24 | 22 | 23 | nt | nt | nt | nt | nt
COc1ccc(CNc2cc(C)nc3ncnn23)c(OC)c1 | 52 | 4 | 16 | 32 | 65* | 22 | 46* | 14 | 25 | -5 | 35
CN1/C(=C/c2cccc[n+]2C)Sc2ccccc21 | 69* | 28 | -43 | 35 | 53* | 20 | 86* | 38* | 36* | -5 | 48*
Cc1ccc(S(=O)(=O)N2CCN(c3ncnc4sccc34)CC2)cc1 | 63* | 15 | 22 | 20 | 50* | 8 | 58* | 34* | 22 | 6 | 37
O=C(/C=C/c1cccc2ccccc12)c1ccncc1 | 52 | 20 | 28 | 21 | 40* | 4 | 47* | 37* | 16 | -12 | 19
O=C(NC1CCCCN(Cc2ccc(Cl)cc2)C1=O)c1ccccc1 (stereo unspecified) | nt | nt | 25 | nt | -40 | nt | nt | nt | nt | nt | nt
COc1ccc(CNCC(O)(c2ccccc2)c2ccc(F)cc2)cc1OC (stereo unspecified) | 17 | 27 | 19 | 22 | 15 | 2 | nt | nt | nt | nt | nt
COc1ccc(/C=C2\SC(=S)N(CCCC(=O)N3CCCCC3CCO)C2=O)cc1 (stereo unspecified) | 66* | 34 | 77* | 27 | 54* | 24 | 25 | 13 | 17 | 42* | 30
COC(=O)C1CN(Cc2cn(Cc3ccc(Cl)cc3)nn2)CCS(=O)(=O)N1Cc1ccc(C)cc1 (stereo unspecified) | nt | nt | 10 | nt | 1 | nt | nt | nt | nt | nt | nt
COc1cccc(OCC(C)CN2CCC(C(O)(c3ccccc3)c3ccccc3)CC2)c1 (stereo unspecified) | nt | nt | 13 | nt | 9 | nt | nt | nt | nt | nt | nt
CCN(CC)S(=O)(=O)c1cc(NC(=O)CNc2cccc(S(=O)(=O)N3CCOCC3)c2)ccc1C | 95* | 28 | 0 | 38 | 56* | 36 | 46* | 36* | 10 | 8 | 54*
COCCOC(=O)c1[nH]c2c(c1C)C(=O)CC(c1cc(OC)c(OC)c(OC)c1)C2 (stereo unspecified) | 34 | 16 | 11 | 19 | 36 | -26 | nt | nt | nt | nt | nt
CC(C)(C)OC(=O)NCCCCCNC(=O)c1nc[nH]c1C(=O)NCCCCCNC(=O)OC(C)(C)C | 55* | 52 | 34 | 34 | 55* | 32 | 30 | 2 | -26 | 2 | 33
CC(C)(C)OC(=O)NCc1ccccc1/C=C/S(=O)(=O)NCc1ccccc1 | nt | nt | 0 | nt | -12 | nt | nt | nt | nt | nt | nt
CCOC(=O)C1=C(CC)OC(N)=C(C#N)C1c1cccs1 (stereo unspecified) | -10 | 4 | 11 | -32 | 0 | 4 | nt | nt | nt | nt | nt
SMILES | Gli-Sufu block | SRC3 inh | SRC2 inh | LRH-1 inv ag | COUP-TFII inh | NCOA1 inh | Gli-Sufu confirm | Gli cytotox | Wnt3a cs | Gal4-VP16 ctr | NR2F2 inh conf
COc1ccc([C@H]2CC(=O)C=C(c3ccnc4ccc(Cl)cc34)C2)cc1 | 74* | 22 | -16 | 21 | 69* | 31 | 68* | 21 | 38* | 12 | 65*
O=C(Nc1cccc(Cl)c1)Nc1nnc(-c2ccncc2)s1 | 57* | 52 | 23 | 5 | 9 | 43 | 61* | 19 | 69* | nt | nt
Cc1ccc(OCCn2c(CCNC(=O)c3ccc(F)cc3F)nc3ccccc32)cc1 | nt | nt | nt | nt | 13 | nt | nt | nt | nt | nt | nt
CN(Cc1ccccc1)C1=CC(=[N+]2CCCC2)CC(C)(C)C1 | 91* | 63* | 8 | 72 | 72* | 39 | 88* | 27* | 48* | 15* | 64*
Cc1nc2ccccc2c2oc(C(=O)N3CCN(C4CCCCC4)CC3)cc12 | 55 | 2 | -1 | -41 | 42* | -7 | 46* | 12 | -15 | -7 | 11
COC(=O)c1ccc(COc2cccc3c2CCN(Cc2ccccc2)C3=O)o1 | 1 | -5 | 1 | 14 | 18 | -21 | nt | nt | nt | nt | nt
Cc1ccc(C2CC(C(F)(F)F)n3nc(C(=O)NCc4c(C)nn(C)c4C)c(Cl)c3N2)cc1 (stereo unspecified) | 54 | 33 | 21 | 23 | 45* | 26 | 54* | 32* | 11 | 0 | 23

Bioassay records (PubChem)
